# Source: PubChem BioAssay AID1671448 (Corson Lab, School of Medicine, Indiana University, 2021)
# Out of some 20,000 compounds screened, about 660 (3.3%) were called active.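 The calls were made as follows: active = enzyme reaction rate more than 3 SD below the solvent-only control wells on the same plate; inactive = the rest.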 Only a selection was taken, and actives are over-represented in it overall.
# Biological target: Ferrochelatase, mitochondrial (Homo sapiens) (UniProt P22830)
# Assay: inhibitors of human ferrochelatase, primary screen, biochemical, purified FECH, Ni-mesoporphyrin absorbance (AID 1671448)
# Conditions: Ni-mesoporphyrin absorbance 550 nm, screened at 10 µM (by protocol)
# Sequence of Ferrochelatase, mitochondrial (Homo sapiens) (P22830 whole entry, looked up): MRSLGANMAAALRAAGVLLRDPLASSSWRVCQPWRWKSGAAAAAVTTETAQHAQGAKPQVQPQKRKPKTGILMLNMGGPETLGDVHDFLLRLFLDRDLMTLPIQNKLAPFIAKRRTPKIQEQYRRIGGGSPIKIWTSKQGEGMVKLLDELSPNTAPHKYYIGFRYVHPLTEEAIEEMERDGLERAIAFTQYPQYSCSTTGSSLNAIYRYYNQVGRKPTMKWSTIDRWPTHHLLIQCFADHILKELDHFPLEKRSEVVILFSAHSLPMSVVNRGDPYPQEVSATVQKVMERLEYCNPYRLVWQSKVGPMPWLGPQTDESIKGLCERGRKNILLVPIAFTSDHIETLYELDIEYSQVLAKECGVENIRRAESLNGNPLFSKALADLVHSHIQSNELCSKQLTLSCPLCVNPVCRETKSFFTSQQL
row,Compound,outcome
1,C=CCn1c(=O)c2cnc(-c3ccc(Cl)cc3)nc2n(C)c1=O,active
2,O=C(NCc1ccccn1)C1CCN(c2ccc(-c3ccc(Br)s3)nn2)CC1,inactive
3,Cc1ccsc1CN(CCO)C(=O)c1ccc2c(c1)CCCO2,inactive
4,Cc1cc(C)cc(CCC(=O)NC(C)c2n[nH]c(C)n2)c1 (stereo not drawn),inactive
5,O=C(c1ccncc1)N1CC[C@@H](c2ccc3ccccc3c2)[C@H](O)C1,inactive
6,Cc1ccc(C2=CC(c3ccc(F)cc3)n3nc(NC(=O)c4cccs4)nc3N2)cc1 (stereo not drawn),inactive
7,COc1ccc(OC)c(S(=O)(=O)Nc2ccc(Sc3c(C)c(C)nc4ncnn34)cc2)c1,inactive
8,Cc1cc(C)n(CCC(=O)N(Cc2ccccc2C)CC2CCCO2)c(=O)n1 (stereo not drawn),inactive
9,Cc1cccc(CN2CCCN(CC(=O)Nc3ccc(Cl)cc3)S2(=O)=O)c1,inactive
10,Cc1ccc(S(=O)(=O)N2CCN(c3cc(-c4cccc(F)c4)ncn3)CC2)cc1C,inactive
11,CC(C)c1nccn1Cc1nc2ccccc2c(=O)[nH]1,inactive
12,O=C(C1CCCN(C2CCN(Cc3cccnc3)CC2)C1)N1CC=CC1 (stereo not drawn),inactive
13,CCn1ccc(-c2n[nH]c(=O)n2Cc2ccccc2F)n1,inactive
14,CCCNC(=O)NCC1CCCN(Cc2ccco2)C1 (stereo not drawn),inactive
15,C=CCn1c(=O)c2cnc(-c3ccc(OC)cc3)nc2n(C)c1=O,inactive
16,CCCc1cc(=O)n2[nH]c(CNc3ccc(C)cc3C)nc2n1,inactive
17,CC(C)c1c(-c2ccccc2)ncn1CC(=O)N1CCNCC1,inactive
18,COC(=O)c1ccc(NC(=O)CN2CCN(Cc3ccc(C)cc3)S2(=O)=O)cc1,inactive
19,CC(C)(C)c1ccc(-c2nc3nc(CNc4ccccc4Cl)cc(=O)n3[nH]2)cc1,active
20,O=C(NCc1ccccc1)c1nc(N2CCOCC2)c2oc3ccccc3c2n1,inactive
21,O=C(CN1CCN(Cc2ccccc2Cl)S1(=O)=O)Nc1ccccc1Cl,inactive
22,CCc1ccc(CNC(=O)Cn2c(=O)c3cnc(-c4ccccc4)nc3n(C)c2=O)cc1,inactive
23,CCC1=C(c2ccc(OC)cc2)S(=O)(=O)N(CC(=O)Nc2cccc(Cl)c2)C1=O,inactive
24,CCc1nc(C)c(C(=O)N2CCN(c3nsc4ccccc34)CC2)o1,inactive
25,COc1ccccc1-c1cc2n(C)c(C)c(CCC(=O)Nc3ccccc3F)c(=O)n2n1,inactive
26,COc1ccccc1C(=O)Nc1nc2n(n1)C(c1ccc(F)cc1)C=C(c1ccccc1)N2 (stereo not drawn),active
27,CCCc1cc(Sc2ccc(NC(=O)Nc3cccc(F)c3)cc2)n2ncnc2n1,inactive
28,CCCc1cc(NCc2ccc(OC)cc2)n2nc(-c3cccnc3)nc2n1,inactive
